The values below come from PubChem BioAssay (NCI).

“And” between values parts separate entries of the source, which are not always exact repeats. Equal values may be shown once. About 83,000 compounds went through this panel and 20% of them were active in at least one assay; those are over-represented in the sample as a whole.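 Percent growth is the endpoint: 0 to 100 indicates growth inhibition (40 means 60% inhibition), 0 means no net growth, and negative values indicate cell death.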 The source made the active and inactive calls. Where a SMILES comes first, the peptide text is derived from it.

The subject of the test is HS 578T breast. In words: NCI-60 one-dose screen, 48 h (100 = growth as untreated, 0 = no growth, -100 = all killed). The following applies: 10 µM unless noted. On the procedure: Growth inhibition of the HS 578T human tumor cell line is measured as a screen for anti-cancer activity. Cells are grown in 96 well plates and exposed to the test compound for 48 hours. Compounds are tested at a single concentration, which is 10^-5 M for most compounds. The reported endpoint is percent growth (GI% or GIPRCNT), where numbers from 0 - 100% represent growth inhibition, and numbers from -100% - 0 represent cell death. For example, a value of 40 represents 60% growth inhibition. A value of 0 means no net growth occurred over the course of the experiment. A value of -40 indicates 40% of cells at the beginning of the experiment died by the end of the experiment. A value of -100 means all cells are dead at the end of the experiment.
NCI-60 Human Tumor Cell Lines Screen was performed using the standard one-dose NCI protocol, which is described in more detail at https://dtp.cancer.gov/discovery_development/nci-60/default.htm.
Compounds with GIPRCNT values below 10 were considered active. Activity score was based on GIPRCNT using the following formula: […]
Score is 0 for GIPRCNT values of 100 or above, 50 for GIPRCNT values of 0, and 100 for GIPRCNT values of -100.
Consider `COc1cc(C(O)C2C(=O)OCC2C2(c3ccc4c(c3)OCO4)SCCCS2)cc(OC)c1OC` (stereo not given), for which the growth is 101% (inactive).
As for `NC(Cc1c[nH]c2ccccc12)C(=O)O` (stereo not given), the growth is 115% (inactive) and 95.3% (inactive).
Consider `O=C1CSC2=NCCN12`, for which the growth is 88.1% (inactive) and 92.9% (inactive).
The value for `CC(=O)Nc1ccc(S(N)(=O)=O)cc1` was 96.3% (inactive) and 113% (inactive); that for `O=C(O)/C=C\C(=O)Nc1cccc2ccccc12` was 105% (inactive) and 104% (inactive).
With `CC1=C/C(O)CC(=O)Cc2nc(co2)C(=O)N2CCC=C2C(=O)OC(C(C)C)C(C)/C=C\C(=O)NC/C=C\1` (stereo not given), the growth is 63.4% (inactive).
For `O=C(CO)C(O)C(O)C(O)C(O)CO` (stereo not given), the growth is 101% (inactive) and 104% (inactive).
The same measure for `Cl`: 108% (inactive); for `O=c1[nH]cnc2c1ncn2C1OC(CO)C(O)C1O` (stereo not given): 109% (inactive) and 110% (inactive) and 91.9% (inactive).
As to `CN(C)CC1CCCCCC(CN(C)C)C1=O` (stereo not given), the growth was 85.8% (inactive).
On to `CCCCCCCCCCCCCCCc1ccc(N)c(OC2OC(CO)C(O)C(O)C2O)c1` (stereo not given), for which the growth is 103% (inactive).
The value for `CC(C)NC(=O)N/C=C(\C#N)C(N)=O` was 108% (inactive); that for `NC(=O)NCCCC(N)C(=O)O` (stereo not given) was 106% (inactive); that for `Nc1ccc2c(O)cc(S(=O)(=O)O)cc2c1` was 96.3% (inactive).
For `O=C1OC(c2ccccc2)=N/C1=C\c1ccccc1`, the growth is 97.4% (inactive).
The same measure for `CCN(CCNS(C)(=O)=O)c1ccc(N)c(C)c1`: 115% (inactive) and 103% (inactive).
Take `O=C(/C=C/c1ccccc1)c1ccccc1`: the growth is 98.4% (inactive).
The same measure for `CC1CCC2(C(=O)O)CCC3(C)C(=CCC4C5(C)CCC(O)C(C)(C)C5CCC43C)C2C1C` (stereo not given): -49% (active) and 63.1% (inactive).
Take `CC(=O)OCC1OC(OC(C)=O)C(OC(C)=O)C(OC(C)=O)C1OC(C)=O` (stereo not given): the growth is 132% (inactive) and 101% (inactive).
For `Brc1ccc(SSc2ccc(Br)cc2)cc1`, the growth is 96.9% (inactive).
Take `CCc1cc(C)cc(O)c1`: the growth was 110% (inactive).
Consider `CCOC(=O)c1c(C)cc(=O)oc1C`, for which the growth was 118% (inactive).
As to `CC1(C)COC(=S)N1`, the growth is 106% (inactive).
As for `NC(Cc1ccccc1)C(=O)NC(Cc1ccccc1)C(=O)O` (stereo not drawn) (H-Phe-Phe-OH; configuration not given here), the growth was 98.3% (inactive) and 112% (inactive).
Take `C/C(=C\c1ccccc1)c1ccccn1`: the growth is 123% (inactive).
The same measure for `O=C1c2c(O)ccc(O)c2C(=O)c2c(NCCNCCO)ccc(NCCNCCO)c21`: -22.8% (active); for `COc1ccc(N/C=C/C2=[N+](C)c3ccccc3C2(C)C)c(OC)c1`: 99.9% (inactive).
For `CC(C)(O)C(=O)O`, the growth is 102% (inactive).
Regarding `CCCCOC(=O)/C=C\C(=O)NC(N)=O`, the growth was 99.1% (inactive).
Consider `CC(=O)NCC(=O)c1ccc([N+](=O)[O-])cc1`, for which the growth is 106% (inactive).
In the case of `Nc1cc(N)c(N)cc1N`, the growth was 67.7% (inactive).
As to `C#CCOC(=O)Nc1ccccc1`, the growth was 105% (inactive).
For `Fc1ccc([I+]c2ccc(F)cc2)cc1`, the growth was 86.2% (inactive).
On to `CCCCNc1ccc(Nc2ccccc2)cc1`, for which the growth is 105% (inactive).
As for `Nc1nc(N)c2[nH]cnc2n1`, the growth was 114% (inactive).
Take `Cc1cc(-c2cc(C)c(O)c(C)c2)cc(C)c1O`: the growth is 85.1% (inactive).
As to `O=c1n(CC2CO2)c(=O)n(CC2CO2)c(=O)n1CC1CO1` (stereo not given), the growth was 104% (inactive).
As for `O=C1C=C(Nc2ccccc2)c2ccccc2C1=O`, the growth was 94.8% (inactive) and 88.6% (inactive).
The value for `CC(C)NCC(O)c1ccc(O)c(O)c1` (stereo not given) was 112% (inactive) and 96.6% (inactive) and 109% (inactive); that for `COc1ccc(Nc2ccc3ccccc3c2)cc1` was 96.5% (inactive).
